# From PubChem BioAssay (Tox21)
# Values without a mark were called inactive. Results filed as inconclusive are left out. Entries that show only a call come without a potency. Calls of active or inactive are those of the source. Unless noted, calls follow the shape of the dose curve; as a rule, active = well fitted curve in the direction sought with a large enough effect in the repeat runs; inconclusive = weak or mixed curves; inactive = no such curve, though single readings can be large; an effect the other way counts as inactive or inconclusive.
# Experiments:
# [1] = Caspase-3/7 induction in HepG2 cells by small molecules, qHTS assay (AID 1346978); conditions: HepG2 caspase-3/7 activation, Caspase-Glo luminescence, 17 h; series mostly up to 92.4 µM; also: nearly all actives have a fitted effect of over 15% in size
# Method in brief: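 Wild-type HepG2 cells, 2,000/well, settled 5 hr at 37 C and 5% CO2, then compound-treated for 17 hr; caspase-3/7 activity read by luminescent Caspase-Glo 3/7 after 30 min at room temperature.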
# [2] = Caspase-3/7 induction in CHO-K1 cells by small molecules, qHTS cell viability counter screen (AID 1346979); conditions: CellTiter-Fluor fluorescence, 17 h; series mostly up to 92.4 µM; also: nearly all actives have a fitted effect of over 35% in size
# Method in brief: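 CHO-K1 wt, 1,500 cells/well; 5hr pre-incubation 37C/5% CO2; compound pin transfer (DMSO); 16hr exposure; CellTiter-Fluor added, 1hr, fluorescence read.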
# [3] = Caspase-3/7 induction in CHO-K1 cells by small molecules, qHTS assay (AID 1346980); conditions: CHO-K1 caspase-3/7 induction, Caspase-Glo luminescence, 17 h; series mostly up to 92.4 µM; also: nearly all actives have a fitted effect of over 15% in size
# Method in brief: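 Wild-type CHO-K1 cells exposed to compounds for 17hr at 37 C, 5% CO2. Caspase-3/7 activity then measured by Caspase-Glo 3/7 luminescence after 30min at room temperature.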
# [4] = Caspase-3/7 induction in HepG2 cells by small molecules, qHTS cell viability counter screen (AID 1346981); conditions: CellTiter-Fluor fluorescence, 17 h; series mostly up to 92.4 µM; also: nearly all actives have a fitted effect of over 30% in size
# Method in brief: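 Viability determined by CellTiter-Fluor fluorescence in HepG2 wells also used for the luminescent Caspase-Glo 3/7 read. Compounds were present for 16 hr at 37 C, 5% CO2 before reagent addition.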
# [5] = target: Acetylcholinesterase (Homo sapiens) (UniProt P22303); experiment: Acetylcholinesterase (AChE) small molecule antagonists: colormetric cell-based qHTS assay (AID 1347395; calls by dose curve; also: nearly all actives have a fitted effect of over 30% in size); conditions: SH-SY5Y cells AChE activity, colorimetric (Ellman); series mostly up to 115 µM
# Method in brief: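 SH-SY5Y cells; cpd 30 min 37 C; + DTNB/acetylthiocholine, 90 min 37 C; colorimetric thiocholine read; qHTS.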
# [6] = target: Acetylcholinesterase (Homo sapiens) (UniProt P22303); experiment: Acetylcholinesterase (AChE) small molecule antagonists: enzyme-based qHTS assay (AID 1347397; calls by dose curve; also: nearly all actives have a fitted effect of over 55% in size); conditions: Potency: AChE enzyme activity inhibition; series mostly up to 115 µM
# Method in brief: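 Recombinant human AChE (50 mU/mL) preincubated with compound 30 min at room temperature; acetylthiocholine plus DTNB then added, and thiocholine formation read colorimetrically after 10 min at room temperature. DMSO served as vehicle control.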
# [7] = target: Acetylcholinesterase (Homo sapiens) (UniProt P22303); experiment: Acetylcholinesterase (AChE) small molecule antagonists: fluorescence cell-based qHTS assay (AID 1347398; calls by dose curve; also: nearly all actives have a fitted effect of over 50% in size); conditions: SH-SY5Y cells; Potency: AChE activity; series mostly up to 115 µM
# Method in brief: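 SH-SY5Y cells (2000/well), attached overnight, incubated with compound 30 min at 37 C. Acetylthiocholine plus Thiolite Green then added for 40 min at room temperature. Thiocholine fluorescence (Ex/Em 490/520 nm) reports cellular AChE activity.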
# [8] = target: Nuclear receptor subfamily 1 group I member 2 (Homo sapiens) (UniProt O75469); experiment: Human pregnane X receptor (PXR) small molecule agonists, qHTS assay (AID 1346982); conditions: PXR-Luc HepG2, CYP3A4 luciferase reporter, 24 h; series mostly up to 92.4 µM; also: nearly all actives have a fitted effect of over 35% in size
# Method in brief: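 Compound-induced hPXR transactivation of a CYP3A4 luciferase reporter was scored in HepG2 PXR-Luc cells over 24 hr at 37 C, 5% CO2, by luminescence.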
# Potency is read from the fitted curve at half-maximal effect.
# Acetylcholinesterase (Homo sapiens), sequence (P22303 whole entry, looked up): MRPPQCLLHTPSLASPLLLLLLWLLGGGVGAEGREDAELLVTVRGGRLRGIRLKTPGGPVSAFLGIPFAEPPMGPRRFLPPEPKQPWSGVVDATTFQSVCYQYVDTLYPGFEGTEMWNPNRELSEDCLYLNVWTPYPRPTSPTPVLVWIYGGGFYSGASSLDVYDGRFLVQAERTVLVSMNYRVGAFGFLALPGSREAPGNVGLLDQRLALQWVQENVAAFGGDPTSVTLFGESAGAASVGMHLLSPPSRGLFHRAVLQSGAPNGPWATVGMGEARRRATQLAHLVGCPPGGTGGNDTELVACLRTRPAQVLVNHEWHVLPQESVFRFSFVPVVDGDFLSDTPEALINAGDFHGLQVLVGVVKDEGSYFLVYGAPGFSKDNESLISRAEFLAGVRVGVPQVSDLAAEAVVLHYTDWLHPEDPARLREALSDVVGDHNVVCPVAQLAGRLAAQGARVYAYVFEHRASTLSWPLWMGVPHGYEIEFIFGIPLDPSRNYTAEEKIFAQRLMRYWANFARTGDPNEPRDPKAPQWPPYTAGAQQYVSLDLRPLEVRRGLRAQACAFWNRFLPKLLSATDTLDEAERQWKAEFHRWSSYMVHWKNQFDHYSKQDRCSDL
# Nuclear receptor subfamily 1 group I member 2 (Homo sapiens), sequence (O75469 whole entry, looked up): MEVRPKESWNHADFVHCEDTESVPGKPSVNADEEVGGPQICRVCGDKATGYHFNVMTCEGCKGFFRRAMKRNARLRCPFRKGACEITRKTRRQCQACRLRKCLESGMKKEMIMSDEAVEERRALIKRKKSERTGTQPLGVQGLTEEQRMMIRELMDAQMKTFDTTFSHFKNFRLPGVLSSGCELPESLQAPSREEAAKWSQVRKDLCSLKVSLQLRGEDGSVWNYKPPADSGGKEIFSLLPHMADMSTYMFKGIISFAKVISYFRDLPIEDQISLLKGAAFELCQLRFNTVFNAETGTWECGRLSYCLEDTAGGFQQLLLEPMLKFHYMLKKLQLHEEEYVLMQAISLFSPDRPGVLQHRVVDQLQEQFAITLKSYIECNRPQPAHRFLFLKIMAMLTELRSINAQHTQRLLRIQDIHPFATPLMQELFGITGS
structure (smiles),measurement,setting,value
O=[N+]([O-])c1cc(C(F)(F)F)c(Cl)c([N+](=O)[O-])c1Cl,Potency,[1],21.7 µM (active)
same,Potency,[2],8.63 µM (active)
same,Potency,[3],1.93 µM (active)
same,Potency,[4],61.1 µM (active)
same,Potency,[5],inactive
same,Potency,[6],inactive
same,Potency,[7],inactive
C[C@@H]1CC[C@@]2(OC1)O[C@H]1[C@@H](O)[C@H]3[C@@H]4CC[C@H]5C[C@@H](O[C@@H]6O[C@H](CO)[C@H](O[C@@H]7O[C@H](CO)[C@@H](O)[C@H](O[C@@H]8OC[C@@H](O)[C@H](O)[C@H]8O)[C@H]7O[C@@H]7O[C@H](CO)[C@@H](O)[C@H](O[C@@H]8O[C@H](CO)[C@@H](O)[C@H](O)[C@H]8O)[C@H]7O)[C@H](O)[C@H]6O)[C@H](O)C[C@]5(C)[C@H]4CC[C@]3(C)[C@H]1[C@@H]2C,Potency,[1],inactive
same,Potency,[2],4.59 µM (active)
same,Potency,[3],inactive
same,Potency,[4],36.5 µM (active)
same,Potency,[8],inactive
same,Potency,[6],inactive
CC(=O)Nc1ccc2c(c1)Cc1ccccc1-2,Potency,[1],inactive
same,Potency,[2],inactive
same,Potency,[3],inactive
same,Potency,[4],inactive
same,Potency,[8],24.7 µM (active)
same,Potency,[6],inactive
same,Potency,[7],inactive
COCC(=O)N(c1c(C)cccc1C)[C@H](C)C(=O)OC,Potency,[1],inactive
same,Potency,[2],inactive
same,Potency,[3],inactive
same,Potency,[4],inactive
same,Potency,[8],inactive
same,Potency,[5],inactive
same,Potency,[7],inactive
Clc1ccc(C(Cl)(Cl)Cl)c(Cl)c1,Potency,[1],inactive
same,Potency,[2],inactive
same,Potency,[3],inactive
same,Potency,[4],inactive
same,Potency,[8],inactive
same,Potency,[6],inactive
same,Potency,[7],inactive
N#CCc1ccc(Cl)cc1,Potency,[1],inactive
same,Potency,[2],inactive
same,Potency,[3],inactive
same,Potency,[4],inactive
same,Potency,[5],inactive
same,Potency,[6],inactive
same,Potency,[7],inactive
N#C/C=C/c1ccccc1,Potency,[1],inactive
same,Potency,[2],inactive
same,Potency,[3],inactive
same,Potency,[4],inactive
same,Potency,[5],inactive
same,Potency,[6],inactive
same,Potency,[7],inactive
[Cl][Sn]([c]1ccccc1)([c]1ccccc1)[c]1ccccc1,Potency,[1],1.46 µM (active)
same,Potency,[2],0.326 µM (active)
same,Potency,[3],0.326 µM (active)
same,Potency,[4],5.8 µM (active)
same,"activity, negative = inhibition",[5],1.75% [at 23.6 µM]
same,"activity change, negative = inhibition",[6],0% [at 23.6 µM]
same,"activity change, negative = inhibition",[7],12.9% [at 23.8 µM]
CCOP(=S)(OCC)OC(Cl)C(Cl)(Cl)Cl (stereo not drawn),Potency,[1],inactive
same,Potency,[2],inactive
same,Potency,[3],inactive
same,Potency,[4],inactive
same,Potency,[8],inactive
same,Potency,[5],35.6 µM (active)
same,Potency,[7],31.7 µM (active)
CN(C)C1CSSSC1,Potency,[1],inactive
same,Potency,[2],inactive
same,Potency,[3],inactive
same,Potency,[4],inactive
same,Potency,[8],61.1 µM (active)
same,Potency,[5],inactive
same,Potency,[7],inactive
N#CCCO,Potency,[1],inactive
same,Potency,[2],inactive
same,Potency,[3],inactive
same,Potency,[4],inactive
same,Potency,[8],inactive
same,Potency,[5],inactive
same,Potency,[6],inactive
same,Potency,[7],inactive
COP(=O)(OC)SCn1c(=O)oc2cc(Cl)cnc21,Potency,[1],inactive
same,Potency,[2],inactive
same,Potency,[3],inactive
same,Potency,[5],3.56 µM (active)
same,Potency,[6],7.1 µM (active)
same,Potency,[7],0.252 µM (active)
CC(C)(C)c1cc([N+](=O)[O-])cc(C(C)(C)C)c1O,Potency,[1],inactive
same,Potency,[2],7.7 µM (active)
same,Potency,[3],inactive
same,Potency,[8],5.45 µM (active)
same,Potency,[5],inactive
same,Potency,[6],inactive
same,Potency,[7],inactive
[Cl][Sb]([Cl])[Cl],Potency,[1],inactive
same,Potency,[2],54.5 µM (active)
same,Potency,[3],inactive
same,Potency,[8],27.3 µM (active)
same,Potency,[5],inactive
same,Potency,[6],inactive
same,Potency,[7],inactive
CC(C)N1C(=O)N(c2ccccc2)CSC1=NC(C)(C)C,Potency,[1],inactive
same,Potency,[2],61.1 µM (active)
same,Potency,[3],inactive
same,Potency,[8],6.11 µM (active)
same,Potency,[5],inactive
same,Potency,[6],inactive
same,Potency,[7],inactive
Oc1ccccc1Br,Potency,[1],inactive
same,Potency,[2],inactive
same,Potency,[4],inactive
same,Potency,[8],inactive
same,Potency,[5],inactive
same,Potency,[6],inactive
same,Potency,[7],inactive
CN(C)S(=O)(=O)N(SC(F)(Cl)Cl)c1ccccc1,Potency,[1],inactive
same,Potency,[2],7.7 µM (active)
same,Potency,[3],inactive
same,Potency,[8],inactive
same,Potency,[5],inactive
same,Potency,[7],35.6 µM (active)
C[CH2][Hg][N]1C(=O)C2C(C1=O)C1(Cl)C(Cl)=C(Cl)C2(Cl)C1(Cl)Cl (stereo not drawn),caspase activation,[1],-9.39% [at 19 µM]
same,Potency,[2],11.6 µM (active)
same,caspase-3/7 activation,[3],-6.08% [at 19 µM]
same,activation,[8],-20.9% [at 19 µM]
same,"activity change, negative = inhibition",[6],-5.88% [at 23.6 µM]
same,"activity change, negative = inhibition",[7],11.1% [at 23.8 µM]
